The panel holds about 79,000 compounds, 15% with a hit somewhere; the sample as a whole holds those more often. Unmarked numbers belong to inactive results. Active and inactive are the calls of the source. Rule as the data show it: active = growth inhibition above about 70%; inactive = the rest.

Assay [1] can be described thus: NCI Yeast Anticancer Drug Screen. Data for the rad50 strain (AID 155).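 Also: 0% = growth of vehicle-only cultures of the same strain.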 Conditions: S. cerevisiae rad50 strain growth inhibition, active compounds read high. The gist of the method: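 Genetically altered yeast (DNA repair pathway); compound treatment; growth inhibition vs vehicle ctrl.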
A short description of assay [2]: NCI Yeast Anticancer Drug Screen. Data for the mec2-1 strain (AID 157). The note with it: S. cerevisiae mec2-1 strain, active compounds read high. The gist of the method:
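Mutant yeast (mec2-1) grown with compound; growth inhibition relative to vehicle control reported.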

Assay [3] is described as follows: NCI Yeast Anticancer Drug Screen. Data for the sgs1 mgt1 strain (AID 161).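 Also: 0% = growth of cultures given vehicle only.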 Conditions: S. cerevisiae sgs1 mgt1 strain, active compounds read high. Put shortly:
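Yeast cells carrying a defined DNA-repair defect were exposed to test compounds. Growth inhibition was measured relative to vehicle-treated controls.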

Assay [4] can be described thus: NCI Yeast Anticancer Drug Screen. Data for the cln2 rad14 strain (AID 165).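 Also: 0% = growth equal to vehicle treated cultures.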 Conditions: S. cerevisiae cln2 rad14 strain, active compounds read high. The gist of the method: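 Readout is yeast growth inhibition versus vehicle-treated controls, using a strain with cln2 and rad14 alterations exposed to compound.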
Assay [5] is described as follows: NCI Yeast Anticancer Drug Screen. Data for the bub3 strain (AID 167). Conditions: S. cerevisiae bub3 mutant strain, active compounds read high. The gist of the method: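 Yeast carrying a defined mutation is treated with each compound, and growth is compared with that of vehicle-exposed cells to give inhibition.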
The nature of assay [6]: NCI Yeast Anticancer Drug Screen. Data for the mlh1 rad18 strain (AID 175). Conditions: S. cerevisiae mlh1 rad18 strain growth inhibition, active compounds read high. Put shortly:
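Genetically defined yeast (DNA repair-deficient) exposed to compounds; growth inhibition determined relative to vehicle.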

The mark [7] stands for this setting: at 5.0 µM (retest, dose inferred, filed as 0.5).
Where [8] appears, read: at 50.0 µM (retest, dose inferred, filed as 5.0).

In the case of `CCCCC(=O)c1nc(N(CC2CCCCC2)C(=O)NC)sc1N`, the growth inhibition in assay [1] (setting [7]) was -3%; in assay [1] (setting [8]), 11%; in assay [1] (at 50.0 µM), 1.8%; in assay [2] (setting [7]) it was -4%; in assay [2] (setting [8]) it was 35%; in assay [2] (at 50.0 µM) it was -13.4%. Besides, the growth inhibition was -1% in assay [3] (setting [7]); 57% in assay [3] (setting [8]); 7.75% in assay [3] (at 50.0 µM); -1% in assay [4] (setting [7]); 7% in assay [4] (setting [8]); 44.2% in assay [4] (at 50.0 µM). For the same molecule, the growth inhibition in assay [5] (setting [7]) is -3%; in assay [5] (setting [8]), 33%; in assay [5] (at 50.0 µM), 6.3%; in assay [6] (setting [7]), -3%; in assay [6] (setting [8]) it was 12%; in assay [6] (at 50.0 µM), 16.8%.
For `O=C1C2=C(c3ccccc31)C(c1ccccc1Cl)NC(=S)N2` (stereo not given), the growth inhibition is -5% in assay [1] (setting [7]); 11% in assay [1] (setting [8]); 82.2% (active) in assay [1] (at 50.0 µM); -11% in assay [2] (setting [7]); 13% in assay [2] (setting [8]); 39.3% in assay [2] (at 50.0 µM). For the same molecule, the growth inhibition in assay [3] (setting [7]) is -18%; in assay [3] (setting [8]), -4%; in assay [3] (at 50.0 µM), 78.5% (active); in assay [4] (setting [7]), 20%; in assay [4] (setting [8]), 40%; in assay [4] (at 50.0 µM), 63.4%. Also, the growth inhibition was 14% in assay [5] (setting [7]); 60% in assay [5] (setting [8]); 70% (active) in assay [5] (at 50.0 µM); -8% in assay [6] (setting [7]); 40% in assay [6] (setting [8]); 74.8% (active) in assay [6] (at 50.0 µM).
For `O=C(O)/C(=C\c1ccc(Cl)cc1)c1ccc(C(F)(F)F)cc1[N+](=O)[O-]`, the growth inhibition was 11% in assay [1] (setting [7]); 76% (active) in assay [1] (setting [8]); 94.1% (active) in assay [1] (at 50.0 µM); 8% in assay [2] (setting [7]); 90% (active) in assay [2] (setting [8]); 97.5% (active) in assay [2] (at 50.0 µM). Moreover, the growth inhibition in assay [3] (setting [7]) is 0%; in assay [3] (setting [8]), 91% (active); in assay [3] (at 50.0 µM), 96% (active); in assay [4] (setting [7]), 21%; in assay [4] (setting [8]), 84% (active); in assay [4] (at 50.0 µM) it was 97.6% (active). The growth inhibition in assay [5] (setting [7]) was 18%; in assay [5] (setting [8]), 84% (active); in assay [5] (at 50.0 µM), 96.8% (active); in assay [6] (setting [7]) it was 25%; in assay [6] (setting [8]), 93% (active); in assay [6] (at 50.0 µM), 98.2% (active).
As for `O=C(N/C(=C\c1ccc([N+](=O)[O-])cc1)c1nc2ccccc2s1)c1ccccc1`, the growth inhibition in assay [1] (setting [7]) was 3%; in assay [1] (setting [8]), 73% (active); in assay [1] (at 50.0 µM) it was 24.8%; in assay [2] (setting [7]), 1%; in assay [2] (setting [8]) it was 69%; in assay [2] (at 50.0 µM), 76.2% (active). The growth inhibition was -1% in assay [3] (setting [7]); 72% (active) in assay [3] (setting [8]); 54.4% in assay [3] (at 50.0 µM); -2% in assay [4] (setting [7]); 25% in assay [4] (setting [8]); 20% in assay [4] (at 50.0 µM). In addition, the growth inhibition is 4% in assay [5] (setting [7]); 83% (active) in assay [5] (setting [8]); 80.3% (active) in assay [5] (at 50.0 µM); 2% in assay [6] (setting [7]); 55% in assay [6] (setting [8]); 72.5% (active) in assay [6] (at 50.0 µM).
For the molecule `Cn1c(=O)ccc2cc(C(=O)c3ccccc3)ccc21`, the growth inhibition in assay [1] (setting [7]) is 7%; in assay [1] (setting [8]) it was 22%; in assay [1] (at 50.0 µM), 30.2%; in assay [2] (setting [7]) it was -9%; in assay [2] (setting [8]) it was 7%; in assay [2] (at 50.0 µM), 6.95%. Also, the growth inhibition in assay [3] (setting [7]) is -9%; in assay [3] (setting [8]), -5%; in assay [3] (at 50.0 µM), 14.4%; in assay [4] (setting [7]) it was 39%; in assay [4] (setting [8]), 51%; in assay [4] (at 50.0 µM) it was 35.4%. The growth inhibition is -7% in assay [5] (setting [7]); 46% in assay [5] (setting [8]); 16.8% in assay [5] (at 50.0 µM); 9% in assay [6] (setting [7]); 45% in assay [6] (setting [8]); 65.7% in assay [6] (at 50.0 µM).
With `COC(=O)/C(=N\NC(=O)c1ccccc1O)C(C#N)c1ccc(Cl)cc1` (stereo not given), the growth inhibition in assay [1] (setting [7]) was -4%; in assay [1] (setting [8]) it was 44%; in assay [1] (at 50.0 µM) it was 62.1%; in assay [2] (setting [7]), -1%; in assay [2] (setting [8]), 65%; in assay [2] (at 50.0 µM) it was 54.8%. In addition, the growth inhibition in assay [3] (setting [7]) is 13%; in assay [3] (setting [8]) it was 73% (active); in assay [3] (at 50.0 µM), 68%; in assay [4] (setting [7]), -7%; in assay [4] (setting [8]), 42%; in assay [4] (at 50.0 µM), 43.4%. The growth inhibition was -3% in assay [5] (setting [7]); 79% (active) in assay [5] (setting [8]); 71.8% (active) in assay [5] (at 50.0 µM); 0% in assay [6] (setting [7]); 60% in assay [6] (setting [8]); 70.6% (active) in assay [6] (at 50.0 µM).
On to `NC(=S)C1CCC(C2CCCCC2)CC1` (stereo not given), for which the growth inhibition in assay [1] (setting [7]) was 5%; in assay [1] (setting [8]), 97% (active); in assay [1] (at 50.0 µM) it was 96.5% (active); in assay [2] (setting [7]), 14%; in assay [2] (setting [8]), 96% (active); in assay [2] (at 50.0 µM), 94.8% (active). In addition, the growth inhibition is 13% in assay [3] (setting [7]); 97% (active) in assay [3] (setting [8]); 97.2% (active) in assay [3] (at 50.0 µM); -4% in assay [4] (setting [7]); 94% (active) in assay [4] (setting [8]); 83.5% (active) in assay [4] (at 50.0 µM). Also, the growth inhibition is 13% in assay [5] (setting [7]); 97% (active) in assay [5] (setting [8]); 96.3% (active) in assay [5] (at 50.0 µM); 21% in assay [6] (setting [7]); 97% (active) in assay [6] (setting [8]); 95.8% (active) in assay [6] (at 50.0 µM).
As for `CC(=O)OCC1OC(n2cnc3c(Cl)nc(Cl)nc32)C(OC(C)=O)C1OC(C)=O` (stereo not given), the growth inhibition in assay [1] (setting [7]) was 0%; in assay [1] (setting [8]), 0%; in assay [1] (at 50.0 µM), 73.7% (active); in assay [2] (setting [7]), 1%; in assay [2] (setting [8]), 5%; in assay [2] (at 50.0 µM) it was 54.1%. Besides, the growth inhibition in assay [3] (setting [7]) was -1%; in assay [3] (setting [8]) it was 7%; in assay [3] (at 50.0 µM) it was 75.3% (active); in assay [4] (setting [7]), 3%; in assay [4] (setting [8]), 3%; in assay [4] (at 50.0 µM) it was 72.6% (active). Also, the growth inhibition is 1% in assay [5] (setting [7]); -2% in assay [5] (setting [8]); 70% (active) in assay [5] (at 50.0 µM); -1% in assay [6] (setting [7]); 0% in assay [6] (setting [8]); 74.1% (active) in assay [6] (at 50.0 µM).
For the molecule `N#Cc1c([N+](=O)[O-])cc(C(F)(F)F)cc1[N+](=O)[O-]`, the growth inhibition was 92% (active) in assay [1] (setting [7]); 99% (active) in assay [1] (setting [8]); 99.5% (active) in assay [1] (at 50.0 µM); 63% in assay [2] (setting [7]); 100% (active) in assay [2] (setting [8]); 99.6% (active) in assay [2] (at 50.0 µM). Further, the growth inhibition in assay [3] (setting [7]) is 68%; in assay [3] (setting [8]), 100% (active); in assay [3] (at 50.0 µM) it was 99.5% (active); in assay [4] (setting [7]), 82% (active); in assay [4] (setting [8]), 99% (active); in assay [4] (at 50.0 µM), 99.2% (active). In addition, the growth inhibition in assay [5] (setting [7]) was 92% (active); in assay [5] (setting [8]) it was 100% (active); in assay [5] (at 50.0 µM), 99% (active); in assay [6] (setting [7]) it was 92% (active); in assay [6] (setting [8]), 99% (active); in assay [6] (at 50.0 µM) it was 99.3% (active).
Regarding `O=C(O)/C(Cl)=C(\Cl)C(=O)Nc1c(Cl)cccc1Cl`, the growth inhibition was -9% in assay [1] (setting [7]); 7% in assay [1] (setting [8]); 19.1% in assay [1] (at 50.0 µM); -3% in assay [2] (setting [7]); -7% in assay [2] (setting [8]); 51.1% in assay [2] (at 50.0 µM). The growth inhibition in assay [3] (setting [7]) was -13%; in assay [3] (setting [8]), 6%; in assay [3] (at 50.0 µM), 38.2%; in assay [4] (setting [7]), 1%; in assay [4] (setting [8]), 5%; in assay [4] (at 50.0 µM) it was 36.4%. Also, the growth inhibition was 3% in assay [5] (setting [7]); 2% in assay [5] (setting [8]); 29.2% in assay [5] (at 50.0 µM); 19% in assay [6] (setting [7]); 2% in assay [6] (setting [8]); 16.1% in assay [6] (at 50.0 µM).

Source of the values: PubChem BioAssay (NCI).
